Screens deposited in PubChem BioAssay by several laboratories.
PostGolgi yeast = growth inhibition of a yeast mutant, post-Golgi transport screen; inhibition, % at 10 µM; 98,000 compounds, 0.9% hits; post-Golgi transport phenotypic cell assay;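 also: yeast cells grown in 1536-well plates; yeast grown about 18 h at 30C before absorbance read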
CYP2C19 inhib = human CYP2C19 inhibition | P33261 | CYP2C19 Supersomes, luciferin-H EGE luminescence, 30 min | 96,000 compounds, 21% hits | AID 778 | inhibition, % at 5 µM;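 active = CYP2C19 inhibition above a set limit at 5 µM in the primary screen, cut at about 50% in these data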;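 also: plate controls were negative control wells for no effect and 2.5 mM tranylcypromine positive control for full effect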
Target sequence (P33261 whole entry, looked up): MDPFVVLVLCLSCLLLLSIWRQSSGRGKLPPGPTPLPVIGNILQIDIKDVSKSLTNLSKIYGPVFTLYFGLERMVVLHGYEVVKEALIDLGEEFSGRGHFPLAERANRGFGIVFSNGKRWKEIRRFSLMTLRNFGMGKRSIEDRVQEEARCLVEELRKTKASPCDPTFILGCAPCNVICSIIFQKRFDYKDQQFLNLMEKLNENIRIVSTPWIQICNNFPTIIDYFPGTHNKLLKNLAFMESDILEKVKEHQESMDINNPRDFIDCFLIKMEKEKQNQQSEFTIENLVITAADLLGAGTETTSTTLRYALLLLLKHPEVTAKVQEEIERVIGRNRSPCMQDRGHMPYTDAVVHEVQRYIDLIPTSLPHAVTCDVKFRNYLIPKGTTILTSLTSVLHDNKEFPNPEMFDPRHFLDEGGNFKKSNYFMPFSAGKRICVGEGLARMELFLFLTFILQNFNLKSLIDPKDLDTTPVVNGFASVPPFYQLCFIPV
CYP2C9 inh = human CYP2C9 inhibition. inhibition, % at 5 µM. CYP2C9 Supersomes, luciferin-H conversion, luminescence. 96,000 compounds, 20% hits;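 active = blocking of liver enzyme CYP2C9 beyond about 50% at 5 µM, limit read from the data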
CYP2C9 activ = activators of human CYP2C9; recombinant CYP2C9, luciferin-H conversion, luminescence; stronger effect = higher value; factor 1 = untreated enzyme, 0 = blocked; activation factor at 5 µM; 96,000 compounds, 1.4% hits; AID 1024;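 active = activation factor of 2 or more for CYP2C9 at a 5 µM dose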;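 also: 0 = sulfaphenazole-blocked wells and 1 = vehicle-only wells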
CYP2C19 act = cytochrome P450 2C19 (human) activation; recombinant CYP2C19, luciferin-H EGE luminescence; stronger effect = higher value; 0 = fully inhibited enzyme, 1 = untreated enzyme; 96,000 tested, under 10 active; activation factor at 5 µM; P33261;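 active = activation factor of at least 2 at 5 µM in the primary screen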;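 also: 0 = wells with 2.5 mM tranylcypromine and 1 = vehicle-only wells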
PostGolgi ctrl = inhibits growth of the yeast control strain. efflux-deficient yeast background strain, growth absorbance A615, 16 h. inhibition, % at 10 µM. 98,000 compounds, 5% hits
Numbers without * were called inactive. Most compounds without a hit are left out; they make up all but 32% or so of the library. Rule as the data show it, unless noted: active = inhibition above about 30%; inactive = the rest.

Results for CCn1c(SCc2ccc(C(=O)Nc3nccs3)cc2)nnc1-c1ccc(NC(C)=O)cc1 ?
PostGolgi yeast: 0.7; CYP2C19 inhib: 41.5; CYP2C9 inh: 84.8*; CYP2C9 activ: 0.2; CYP2C19 act: 0.6; PostGolgi ctrl: 3.5

Results for CN(C)CCC(O)(c1ccccc1)c1ccccc1 ?
PostGolgi yeast: -3.1; CYP2C19 inhib: -1.9; CYP2C9 inh: -1.4; CYP2C9 activ: 1; CYP2C19 act: 1; PostGolgi ctrl: 5.6

Results for O=C(Oc1ccc(Cl)cc1)c1ccc2nccnc2c1 ?
PostGolgi yeast: -5.1; CYP2C19 inhib: 2.9; CYP2C9 inh: -4.4; CYP2C9 activ: 1; CYP2C19 act: 1; PostGolgi ctrl: 0.0

How did CCOC(=O)c1cc2c(ccn2C)n1Cc1ccccc1C do in these assays?
PostGolgi yeast: 1.1; CYP2C19 inhib: 35.1; CYP2C9 inh: 12.3; CYP2C9 activ: 0.9; CYP2C19 act: 0.6; PostGolgi ctrl: 13.6

How did Cc1nn(C)c(C)c1S(=O)(=O)N1CCCC(C(=O)NCC2COc3ccccc3O2)C1 (configuration not stated) do in these assays?
PostGolgi yeast: 8.4; CYP2C19 inhib: 4.2; CYP2C9 inh: -34.7; CYP2C9 activ: 1.3; CYP2C19 act: 1; PostGolgi ctrl: -4.0

What do the screens show for `CCc1c(C#N)c(N)nc(SCC(=O)OCc2ccccc2)c1C#N`?
PostGolgi yeast: 16.5; CYP2C19 inhib: 6.1; CYP2C9 inh: 7.3; CYP2C9 activ: 0.9; CYP2C19 act: 0.9; PostGolgi ctrl: 22.1

What do the screens show for `O=C(OCC(=O)N(C1CCCCC1)C1CCCCC1)c1cnccn1`?
PostGolgi yeast: -5.5; CYP2C19 inhib: 54.0*; CYP2C9 inh: -6.5; CYP2C9 activ: 1.1; CYP2C19 act: 0.5; PostGolgi ctrl: -0.3

How did CC12CC(NC(=O)N1c1cccc(C(=O)N3CCN(c4ccccc4)CC3)c1)c1ccccc1O2 (configuration not stated) do in these assays?
PostGolgi yeast: 2.8; CYP2C19 inhib: 57.9*; CYP2C9 inh: 53.0*; CYP2C9 activ: 0.5; CYP2C19 act: 0.4; PostGolgi ctrl: 1.0

Results for COc1ccc(CCNC(=O)c2ccc(Cl)cc2)cc1 ?
PostGolgi yeast: -0.8; CYP2C19 inhib: 44.7; CYP2C9 inh: 21.5; CYP2C9 activ: 0.8; CYP2C19 act: 0.6; PostGolgi ctrl: 6.8

What do the screens show for `C=CCn1c(SCC(=O)c2ccc(CNC(C)=O)o2)nc2scc(C3CC3)c2c1=O`?
PostGolgi yeast: 14.0; CYP2C19 inhib: 57.3*; CYP2C9 inh: 72.8*; CYP2C9 activ: 0.3; CYP2C19 act: 0.4; PostGolgi ctrl: 10.0

Results for Cc1ccc(S(=O)(=O)Nc2nc3ccccc3nc2NCc2ccco2)cc1 ?
PostGolgi yeast: 0.8; CYP2C19 inhib: 19.2; CYP2C9 inh: 98.8*; CYP2C9 activ: 0; CYP2C19 act: 0.8; PostGolgi ctrl: 12.8

How did CC(C)(C)c1nnc2sc(SC/C(O)=C(\C#N)c3nc4ccccc4[nH]3)nn2c1=O do in these assays?
PostGolgi yeast: -7.3; CYP2C19 inhib: 68.0*; CYP2C9 inh: 43.2; CYP2C9 activ: 0.6; CYP2C19 act: 0.3; PostGolgi ctrl: 4.8

What do the screens show for `O=S(=O)(c1cccc2cccnc12)N1CCc2ccccc21`?
PostGolgi yeast: -1.5; CYP2C19 inhib: 10.3; CYP2C9 inh: -19.1; CYP2C9 activ: 1.2; CYP2C19 act: 0.9; PostGolgi ctrl: 21.6

How did O=C(c1ccccc1)c1nc[nH]c1C(=O)Nc1ccccc1 do in these assays?
PostGolgi yeast: -2.8; CYP2C19 inhib: 14.7; CYP2C9 inh: 9.4; CYP2C9 activ: 0.9; CYP2C19 act: 0.9; PostGolgi ctrl: 15.3

How did CC(C)(C)C(=O)C(Oc1cccc2nonc12)n1cncn1 (configuration not stated) do in these assays?
PostGolgi yeast: 46.4*; CYP2C19 inhib: 12.0; CYP2C9 inh: -2.9; CYP2C9 activ: 1; CYP2C19 act: 0.9; PostGolgi ctrl: 17.4

What do the screens show for `O=C(O)C1CCCCC1C(=O)Nc1cccc(Cl)c1Cl` (configuration not stated)?
PostGolgi yeast: -2.4; CYP2C19 inhib: 9.3; CYP2C9 inh: 4.9; CYP2C9 activ: 1; CYP2C19 act: 0.9; PostGolgi ctrl: 8.5

What do the screens show for `O=S(=O)(Nc1ccc2c(c1)nc1n2CCOC1)c1ccccc1`?
PostGolgi yeast: -9.9; CYP2C19 inhib: 1.6; CYP2C9 inh: 16.8; CYP2C9 activ: 0.8; CYP2C19 act: 1; PostGolgi ctrl: 7.1

What do the screens show for `CCc1ccc2oc(-c3cc(N)ccc3Cl)nc2c1`?
PostGolgi yeast: 1.4; CYP2C19 inhib: 53.0*; CYP2C9 inh: 26.4; CYP2C9 activ: 0.7; CYP2C19 act: 0.5; PostGolgi ctrl: 35.1*

Results for O=C(O)c1cccc(CSc2nc(-c3ccc(Cl)cc3)cc(C(F)(F)F)n2)c1 ?
PostGolgi yeast: -0.6; CYP2C19 inhib: -15.5; CYP2C9 inh: -7.9; CYP2C9 activ: 1.1; CYP2C19 act: 1.2; PostGolgi ctrl: 6.3

Results for Cc1nn(-c2ccccc2)c(Cl)c1/C=C1\SC(=S)NC1=O ?
PostGolgi yeast: 20.6; CYP2C19 inhib: 3.9; CYP2C9 inh: 76.0*; CYP2C9 activ: 0.2; CYP2C19 act: 1; PostGolgi ctrl: 25.9

Results for O=C(Nc1nnc(-c2ccccc2Cl)o1)c1nc2ccccc2s1 ?
PostGolgi yeast: -23.7; CYP2C19 inhib: 68.6*; CYP2C9 inh: 34.2; CYP2C9 activ: 0.7; CYP2C19 act: 0.3; PostGolgi ctrl: 15.1

What do the screens show for `COC(=O)c1ccccc1NC(=O)CN(C)S(=O)(=O)c1ccc(OC)cc1`?
PostGolgi yeast: -1.3; CYP2C19 inhib: 72.5*; CYP2C9 inh: -3.3; CYP2C9 activ: 1; CYP2C19 act: 0.3; PostGolgi ctrl: 17.8

Results for CC(=O)N1CCc2cc(S(=O)(=O)NC3CCCc4ccccc43)ccc21 (configuration not stated) ?
PostGolgi yeast: -0.9; PostGolgi ctrl: 1.4

How did CCC(=O)Nc1cccc(C(=O)/C=C/c2ccccc2)c1 do in these assays?
PostGolgi yeast: -4.7; CYP2C19 inhib: 59.6*; CYP2C9 inh: -100.6; CYP2C9 activ: 2*; CYP2C19 act: 0.4; PostGolgi ctrl: 25.0

Results for CCCN1CCN(C(=O)CCCn2c(C)c3cnn(-c4ccccc4)c(=O)c3c2C)CC1 ?
PostGolgi yeast: -2.9; CYP2C19 inhib: 29.8; CYP2C9 inh: 0.1; CYP2C9 activ: 1; CYP2C19 act: 0.7; PostGolgi ctrl: 30.8*

Results for Cc1ccccc1-c1cc(-c2ccccc2O)on1 ?
PostGolgi yeast: -3.1; CYP2C19 inhib: -0.9; CYP2C9 inh: -12.6; CYP2C9 activ: 1.1; CYP2C19 act: 1; PostGolgi ctrl: 11.8

Results for Cc1cc(C)n(Cc2ccc(NC(=O)c3c([N+](=O)[O-])c(C)nn3C)cc2)n1 ?
PostGolgi yeast: 3.1; CYP2C19 inhib: -9.0; CYP2C9 inh: 28.8; CYP2C9 activ: 0.7; CYP2C19 act: 1.1; PostGolgi ctrl: 1.1

Results for NC(=O)C1CCN(S(=O)(=O)c2cccc(S(=O)(=O)N3CCCCC3)c2)CC1 ?
PostGolgi yeast: -0.5; CYP2C19 inhib: 13.6; CYP2C9 inh: 36.2; CYP2C9 activ: 0.6; CYP2C19 act: 0.9; PostGolgi ctrl: -4.3

Results for CCN(CC)C(=O)Oc1ccc(NC(C)=O)cc1 ?
PostGolgi yeast: 19.9; CYP2C19 inhib: -12.3; CYP2C9 inh: -12.4; CYP2C9 activ: 1.1; CYP2C19 act: 1.1; PostGolgi ctrl: 9.7
